# Reference: PubChem BioAssay (NCATS)
# Results filed as inconclusive are left out. Values without a mark were called inactive. Activity calls are given as the source filed them. Calls follow the shape of the dose curve; as a rule, active = well fitted inhibition curve with a large enough effect; inconclusive = small, poorly fitted or top-dose-only effect; inactive = flat fitted curve, though single readings scatter.
# Test system: HaCat
# Assay: Cytotoxic Profiling of Annotated Libraries Using Quantitative High-Throughput Screening (AID 1296008); also: nearly all actives have a fitted effect of over 60% in size
# Settings: Five cell lines viability, CellTiter-Glo ATP luminescence, 48-72 h; max response: hits give low values
# Summary of the method: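 Compounds were pin-transferred onto cells and incubated 48 or 72 hr at 37 degree Celsius, 95% humidity. CellTiter-Glo was added, plates sat 10 min at room temperature, then ATP-coupled luminescence was imaged as the viability read-out.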
# % is scaled to controls: 0 for no effect and ±100 for the full control effect; potency is read from the fitted curve at half-maximal effect.
SMILES,outcome,Potency,max response
CCC(C)/C=C(C)/C=C/c1cc2c(cn1)C(=O)C(C)(OC(C)=O)C(O)=C2Cl (centres undefined),inactive,,
CC1=C2C(O)C(=O)OC(c3ccoc3)C2(C)CCC1O (centres undefined),inactive,,
CC(C)c1nc(-c2ccc(NC(=O)Nc3cccc(C(F)(F)F)c3)c3ccccc23)c2c(N)nccn12,,7.31 µM (active),
COc1ccc(-c2cnc3ccc(NCc4ccc(S(N)(=O)=O)cc4)nn23)cc1OC,inactive,,
COc1ncc(Nc2ncc([C@H](C)N3CCN(S(C)(=O)=O)CC3)cc2-c2nc(C)nc(N)n2)cc1F,,0.146 µM (active),
CO[C@H]1C[C@@H]2CC[C@@H](C)[C@@](O)(O2)C(=O)C(=O)N2CCCC[C@H]2C(=O)O[C@H]([C@H](C)C[C@@H]2CC[C@H](n3cnnn3)[C@H](OC)C2)CC(=O)[C@H](C)/C=C(\C)[C@@H](O)[C@@H](OC)C(=O)[C@H](C)C[C@H](C)/C=C/C=C/C=C/1C,,,-3.38%
CC(C)c1cc(C(=O)N2CC[C@H](NC(=O)C3CC3)C2)n[nH]1,inactive,,
Cc1cccc(C)c1-n1c(=O)c2cnc(Nc3ccc(N4CCN(C)CC4)cc3)nc2n2c3ccccc3nc12,,2.06 µM (active),
CCN1CCN(Cc2ccc(NC(=O)c3ccc(C)c(/C=C/c4cnc5[nH]ccc5c4OC)c3)cc2C(F)(F)F)CC1,,5.8 µM (active),
C=C(C(=O)O)C1CCC2(C)CCCC(C)(O)C2C1 (centres undefined),inactive,,
C[C@@H]1C(=O)O[C@H](C)[C@H]1CC(=O)[C@](C)(O)[C@H]1CC[C@@]2(O)C3=CC(=O)[C@@H]4C[C@@H](O)[C@@H](O)C[C@]4(C)C3CC[C@]12C (some centres undefined),,,-15.8%
CC(=O)OC1/C(C)=C/C(=O)C(OC(C)=O)C(C)(C)/C=C/C(C)C(=O)C2(OC(C)=O)CC(C)C(OC(=O)c3ccccc3)C12 (centres undefined),,,-9.17%
COC1=CC(=O)CC(C)C12Oc1cc(OC)cc(O)c1C2=O (centres undefined),,,4.13%
CC(=O)O[C@@H]1[C@H](O)[C@@H](O[C@@H]2O[C@@H](C)[C@H](O[C@@H]3OC[C@@H](O)[C@H](O[C@@H]4OC[C@@H](O)[C@H](O)[C@H]4O)[C@H]3O)[C@@H](O[C@@H]3O[C@H](CO)[C@@H](O)[C@H](O)[C@H]3O)[C@H]2O)[C@H](OC(=O)[C@]23CCC(C)(C)C[C@H]2C2=CCC4[C@@]5(C)CC[C@H](O[C@@H]6O[C@H](C(=O)O)[C@@H](O)[C@H](O[C@@H]7OC[C@@H](O)[C@H](O)[C@H]7O)[C@H]6O[C@@H]6O[C@H](CO)[C@H](O)[C@H](O)[C@H]6O)[C@@](C)(C=O)C5CC[C@@]4(C)[C@]2(C)CC3)O[C@@H]1C (some centres undefined),,,0.448%
COc1cc2ncnc(Nc3ccc(F)c(Cl)c3)c2cc1NC(=O)/C=C/CN1CCCCC1,,0.0411 µM (active),
CCCC(=O)O[C@@H]1[C@@H]2[C@@H](OC(C)=O)[C@]3(C)C(=O)[C@H]4[C@@H](OC(C)=O)C(C)(C)C[C@H]4[C@]3(C)C(=O)[C@@]2(OC(C)=O)C[C@@H]1C,inactive,,
Cc1noc(-c2ccc(-c3ccc(CC(=O)O)cc3)cc2)c1NC(=O)O[C@H](C)c1ccccc1,,,-1.06%
OCc1ccc(O[C@@H]2O[C@H](CO)[C@@H](O)[C@H](O)[C@H]2O)cc1,inactive,,
CN1CCC(Nc2nc(Nc3ccc(Oc4ccccc4)cc3)c3c(=O)[nH]cc(Br)c3n2)CC1,,4.11 µM (active),
CC(C)CCC(=O)CC1c2ccccc2C(=O)N1c1ccc2ccc(Cl)nc2n1 (centres undefined),,,3.26%

SMILES,outcome,Potency,max response
O=C(O)[C@H](Cc1ccc(Nc2nccc3ccncc23)cc1)NC1=C(Br)C(=O)C12CCCCC2,inactive,,
C=C[C@H]1[C@H](O[C@@H]2O[C@H](CO)[C@@H](O)[C@H](O)[C@H]2O)OC=C(C(=O)OC)[C@H]1CCOC(=O)c1cc(O)c(O)c(O)c1,,,4.92%
CO[C@H]1C[C@@H]2CC[C@@H](C)[C@@](O)(O2)C(=O)C(=O)N2CCCC[C@H]2C(=O)O[C@H]([C@H](C)C[C@H]2CC[C@@H](OP(C)(C)=O)[C@H](OC)C2)CC(=O)[C@H](C)/C=C(\C)[C@@H](O)[C@@H](OC)C(=O)[C@H](C)C[C@H](C)/C=C/C=C/C=C/1C,,,-3.04%
CCCCNc1ncc2c(-c3ccc(F)cc3)nn(CC3CCC(N)CC3)c2n1 (centres undefined),,10 µM (active),
O=C(/C=C/c1cccc(S(=O)(=O)Nc2ccccc2)c1)NO,,5.02 µM (active),
COC(=O)N1CCC(n2ncc3c(N4CCOCC4)nc(-c4ccc(NC(=O)Nc5ccc(CO)cc5)cc4)nc32)CC1,,3.66 µM (active),
CC(C)(C)c1ccc(S(=O)(=O)NCc2ccc(C(=O)Nc3cccnc3)cc2)cc1,,6.51 µM (active),
CCCNc1ccc2ncc(-c3ccc4[nH]ncc4c3)n2n1,,0.411 µM (active),
CC(O)/C=C/C1C(C)C(O[C@@H]2O[C@H](CO)[C@@H](O)[C@H](O)[C@H]2O)C(O)CC1(C)C (some centres undefined),,,1.9%
C[C@@H]1O[C@@H](O[C@@H]2[C@@H](O)[C@@H](O[C@]3(CO)O[C@H](CO)[C@@H](O)[C@@H]3OC(=O)/C=C/c3ccc(O)cc3)O[C@H](CO)[C@H]2OC(=O)/C=C/c2ccc(O)cc2)[C@H](O)[C@H](O)[C@H]1O[C@@H]1O[C@@H](C)[C@H](O[C@@H]2OC[C@](O)(CO)[C@H]2O)[C@@H](O)[C@H]1O,inactive,,
O=C(C(c1ccccc1)c1ccccc1)N1CCN(CC(O)COc2cccc3ncccc23)CC1 (centres undefined),,,-24.2%
O=C(CO)[C@@H](O)[C@H](O[C@@H]1O[C@H](CO)[C@H](O)[C@H](O)[C@H]1O)[C@H](O)CO,,,-14%
O=C1NC(=O)C(c2cn(-c3ccccc3)nc2-c2ccc(F)cc2)N1 (centres undefined),,16.4 µM (active),
CCCC(=O)NCCc1csc(-c2ccc(Cl)cc2)n1,,,-70.2%
CC1(CCOC2OC(CO)C(O)C(O)C2O)CCC23OC2(C1)C(O)CC1C(C)(C(=O)O)CCCC13C (centres undefined),,,3.2%
C=C(C)C(=O)O[C@H]1C[C@@](C)(O)C(=O)CC(O)/C(C)=C\[C@H]2OC(=O)C(=C)[C@H]12 (some centres undefined),,,-1.1%
COC(=O)CC(O)CC(O)/C=C/c1c(C)ccc2c1C(O)CC(C)C2 (centres undefined),,,-0.771%
CC1(C)CCCC2(C)C1CC(=O)C13CC(CCC12)C(O)(CO)C3 (centres undefined),inactive,,
C=C(C)C(=O)OC1CC2(C)OC(=CC2=O)C(=C)CC2OC(=O)C(COC)C12 (centres undefined),,,-21.9%
